tim10-1 inh: growth inhibitors of tim10-1 mutant yeast, primary screen, luminescence, uHTS; 330,000 tested, 2.2% active; inhibition, % at 20 µM; S. cerevisiae tim10-1 ts strain growth, BacTiter-Glo, 24 h;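 active means inhibition of at least 40%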;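 further: mutant grown at 25 °C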
MPTP inh: mitochondrial permeability transition pore inhibitors, primary screen, biochemical, isolated mouse mitochondria, absorbance; Ca2+ swelling absorbance, 30 min; inhibition, % at 10 µM; 360,000 tested, 1.4% active; AID 602449, 2012;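 active means inhibition of 50% or more, scaled per plate between neutral and stimulator controls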
Mdm2 MdmX PPI: inhibitors of human Mdm2-MdmX association, primary screen, cell-based, luminescence, split luciferase, SaOS-2, uHTS; inhibition, % at 8 µM; SaOS-2 split-luciferase Mdm2/MdmX complementation; 330,000 tested, 3% active; Protein Mdm4 (Homo sapiens) + E3 ubiquitin-protein ligase Mdm2 (Homo sapiens), …;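 active means inhibition of at least 50% at 8 µM in the primary screen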
TIM10 inh: growth inhibitors of isogenic TIM10 control yeast, primary screen, counter-screen for tim10-1 yeast inhibitor project, luminescence, uHTS; 330,000 tested, 1.4% active; S. cerevisiae TIM10 strain growth, BacTiter-Glo luminescence, 24 h; inhibition, % at 10 µM;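 active means inhibition of 40% or more at the single tested concentration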;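 further: wild-type TIM10 isogenic control strain grown at permissive 25 °C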
tim23-1 inh: growth inhibitors of tim23-1 mutant yeast, primary screen, luminescence, uHTS; S. cerevisiae tim23-1 growth, BacTiter-Glo luminescence, 24 h; inhibition, % at 20 µM; AID 463212, 2010; 330,000 tested, 1.3% active;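 active means growth inhibition of the mutant yeast at or above 50%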;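 further: temperature-sensitive mutant grown at 25 °C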
tim10-1 conf: growth inhibitors of tim10-1 mutant yeast, confirmation, single concentration, luminescence, S. cerevisiae; 7,400 tested, 56% active; inhibition, % at 20 µM; shares compounds with tim10-1 inh; S. cerevisiae tim10-1 ts strain growth, BacTiter-Glo, 24 h;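 active means inhibition of yeast growth at or above a set limit in either of two repeat tests at 20 µM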;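 further: tim10-1 mutant grown at permissive 25 °C to find synthetic lethal compounds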
tim10 confirm: growth inhibitors of wild-type TIM10 yeast, confirmation, counter-screen for tim10-1 synthetic lethality project, single concentration, luminescence, S. cerevisiae | shares compounds with TIM10 inh | AID 463215, 2010 | 4,600 tested, 63% active | S. cerevisiae tim10 strain growth, BacTiter-Glo luminescence, 24 h | inhibition, % at 10 µM;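 active means inhibition of yeast growth at or above a set limit in either of two replicates at 10 µM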; further: this counterscreen used the strain with wild-type TIM10
tim23-1 conf: tim23-1 mutant yeast growth inhibitors, confirmation, luminescence, single concentration; inhibition, % at 20 µM; 4,400 tested, 83% active; shares compounds with tim23-1 inh; AID 463218, 2010; S. cerevisiae tim23-1 growth, BacTiter-Glo luminescence, 24 h;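 active means inhibition above about 39% in either of two replicate wells at 20 µM, limit read from the data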;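 further: temperature-sensitive tim23-1 mutant grown at 25 °C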
Mdm2-MdmX conf: Mdm2-MdmX complex disruptors, retested hits, confirmation, luminescence, single concentration; shares compounds with Mdm2 MdmX PPI; Mdm2-MdmX binding, luminescent assay; inhibition, % at 8 µM; 10,000 tested, 55% active; AID 489028, 2010; in the data active means inhibition above about 40%
FLuc counter: full-length luciferase signal inhibition, confirmation, counter-screen for Mdm2/MdmX interaction inhibitor project, cell-based, single concentration, SaOS-2 | inhibition, % at 8 µM | SaOS-2 full-length luciferase counterscreen, luminescence | shares compounds with Mdm2 MdmX PPI | 6,200 tested, 77% active | AID 504607, 2011;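 active means mean inhibition at 8 µM reaching about 37%, which flags the compound as non-specific, limit read from the data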;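 further: p53-null SaOS-2 cells with luciferase driven by a doxycycline-inducible promoter; compound on cells about two nights before reading with doxycycline added after day one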
MPTP counter: fluorescence retest of MPTP screen hits in isolated mitochondria, single concentration; shares compounds with MPTP inh; membrane potential, Rhodamine 123 fluorescence; inhibition, % at 10 µM; 5,000 tested, 78% active; in the data active means inhibition above about 22%
A number is an active result; . = inactive; / = no result shown. An excerpt weighted towards active compounds, which were near 6.3% of everything screened.

SMILES	tim10-1 inh	MPTP inh	Mdm2 MdmX PPI	TIM10 inh	tim23-1 inh	tim10-1 conf	MPTP counter	others
O=C(Cn1nnc(-c2ccccc2)c1COc1ccc2ccccc2c1)NCC1CC1	/	.	/	/	/	/	/
CCCC1=NN2C(=N)/C(=C\c3cc(C)n(Cc4ccccc4)c3C)C(=O)N=C2S1	.	.	.	.	.	/	/
O=C(NCCCc1ccccc1)Nc1cccc(Cl)c1	44	70	.	46	57	.	95	tim10 confirm=.;tim23-1 conf=66
CC1CCCN(C(=S)SCC(=O)c2cc(Br)cc(Br)c2O)C1 (stereo unspecified)	50	59	.	.	.	46	32
COCc1cc(=O)[nH]c(/N=C(\N)Nc2cccc(C)c2)n1	.	.	.	.	.	/	/
S=C(NCCC(c1ccccc1)c1ccccc1)Nc1cccc(Cl)c1	40	98	.	.	.	.	87
CCCCN(CC)CCCNC(=O)c1cc2cc3ccc(C)cc3nc2o1	.	.	.	.	.	/	/
CS(=O)(=O)c1cnc2c(-c3ccc(F)cc3)cnn2c1N	.	.	.	.	.	/	/
CCN(C1CCCCC1)S(=O)(=O)c1ccc(OC)c(C)c1	.	.	.	.	.	/	/
O=c1ccoc2ccccc12	/	.	/	/	/	/	/
COc1ccc(C(NC(=O)CN2C(=O)NC3(CCc4ccccc43)C2=O)c2ccc(OC)cc2)cc1 (stereo unspecified)	.	.	.	.	.	/	/
N#CC(c1cccc(Cl)c1)c1ccc2c(C(F)(F)F)cc(C(F)(F)F)nc2n1 (stereo unspecified)	88	114	98	75	79	70	90	tim10 confirm=65;tim23-1 conf=72;Mdm2-MdmX conf=94;FLuc counter=57
CN1CCN(/N=C/c2c3ccccc3c(Cl)c3ccccc23)CC1	47	91	.	47	.	52	.	tim10 confirm=46
CN(C)c1ccc(C(=O)Nc2nc3c(s2)CCCC3)cc1	.	.	.	.	.	/	/
S=C(NCc1cccs1)Nc1cccc(Cl)c1	45	91	.	47	.	34	98	tim10 confirm=43
CN(C)c1ccc(CNC(=O)C2Cc3c(-c4cccc(C(N)=O)c4)ccnc3O2)cc1 (stereo unspecified)	/	.	/	/	/	/	/
CC1(C(=O)NS(=O)(=O)Cc2ccccc2C(F)(F)F)CCN1C(=O)Cc1cccs1 (stereo unspecified)	/	.	/	/	/	/	/
S=C(NCCCc1ccccc1)Nc1ccccc1Cl	49	86	.	52	.	38	100	tim10 confirm=41
CCOC(=O)c1c(CSC(=N)N)n(-c2ccc(Br)cc2)c2cc(Br)c(OC(C)=O)cc12	/	.	/	/	/	/	/
COc1ccc(/C=C/c2ccc3c(Br)ccc(O)c3n2)cc1	.	.	.	.	.	/	/
O=C(C1CC1)N1CCc2cc(S(=O)(=O)NCCC3=CCCCC3)ccc21	50	62	.	41	.	34	46	tim10 confirm=.

Bioassay records (PubChem BioAssay)
